According to PubChem BioAssay (Tox21):
Records with an inconclusive call do not appear. Calls of active or inactive are those of the source. Unless noted, calls come from the whole dose curve; as a rule, active = well fitted curve in the direction sought with a large enough effect in the repeat runs; inconclusive = weak or mixed curves; inactive = flat fitted curve, though single readings scatter.

What was measured:
[1] = qHTS assay to test for compound auto fluorescence at 535 nm (green) in HEK293 cells (AID 720680); settings: green autofluorescence 485/535 nm; series mostly up to 46 µM
[2] = qHTS assay to test for compound auto fluorescence at 460 nm (blue) in HEK293 cell free culture (AID 720681); settings: cell-free medium, autofluorescence 405/460 nm (blue); series mostly up to 46 µM
Procedure, shortened: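 Blue fluorescence (Ex 405/Em 460 nm, triamterene-equivalent) was read immediately after pin transfer of compound or DMSO into medium (DMEM, 10% FBS) without cells.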

[3] = qHTS assay to test for compound auto fluorescence at 535 nm (green) in HEK293 cell free culture (AID 720682); settings: cell-free medium, green autofluorescence 485/535 nm; series mostly up to 46 µM
Procedure, shortened: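 Intrinsic compound fluorescence is measured in culture medium containing 10% FBS, with excitation at 485 nm and detection at 535 nm, referenced to fluorescein.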

[4] = qHTS assay to test for compound auto fluorescence at 590 nm (red) in HEK293 cell free culture (AID 720683); settings: cell-free medium autofluorescence, Ex540/Em590 red; series mostly up to 46 µM
Procedure, shortened: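 Red-channel autofluorescence of compounds in culture medium (DMEM, 10% FBS), no cells, measured at 540/590 nm. Rose Bengal sodium is the reference fluorophore for equivalence.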

[5] = qHTS assay to test for compound auto fluorescence at 590 nm (red) in HepG2 cell free culture (AID 720684); settings: cell-free medium autofluorescence, red 540/590 nm; series mostly up to 46 µM
Procedure, shortened: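 Cell-free; medium MEM + 10% FBS; compound or DMSO added by pintool; read Ex 540/Em 590 nm; Rose Bengal sodium as red reference fluorophore.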

[6] = qHTS assay to test for compound auto fluorescence at 460 nm (blue) in HepG2 cell free culture (AID 720685); settings: Cell-free culture medium, blue autofluorescence 405/460 nm; series mostly up to 46 µM
Procedure, shortened: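 Cell-free plates of MEM plus 10% FBS received 23 nL compound or DMSO vehicle; blue-channel (405/460 nm) intensity scored against triamterene as reference fluorophore.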

[7] = qHTS assay to test for compound auto fluorescence at 535 nm (green) in HepG2 cell free culture (AID 720686); settings: Cell-free medium, green autofluorescence 485/535 nm; series mostly up to 46 µM
[8] = qHTS assay to test for compound auto fluorescence at 460 nm (blue) in HepG2 cells (AID 720687); settings: autofluorescence 405/460 nm, 1 h; series mostly up to 46 µM
Procedure, shortened: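 Blue-channel autofluorescence (Ex/Em 405/460 nm, triamterene-equivalent) was measured after 1 hr compound exposure at 37 C, 5% CO2. Cells were HepG2, plated overnight at 37 C in MEM plus 10% FBS.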

[9] = molecular target: Glucocorticoid receptor (Homo sapiens) (UniProt P04150); experiment: qHTS assay to identify small molecule agonists of the glucocorticoid receptor (GR) signaling pathway (AID 720691; active = well fitted activation curve with a large enough effect in the signal ratio in the repeat runs, not every such curve was filed as active; the % refers to the signal ratio); settings: GR-bla HeLa, beta-lactamase reporter ratio, 18 h; activation: at 62.4 µM (top of the series)
Glucocorticoid receptor (Homo sapiens), sequence (P04150 whole entry, looked up): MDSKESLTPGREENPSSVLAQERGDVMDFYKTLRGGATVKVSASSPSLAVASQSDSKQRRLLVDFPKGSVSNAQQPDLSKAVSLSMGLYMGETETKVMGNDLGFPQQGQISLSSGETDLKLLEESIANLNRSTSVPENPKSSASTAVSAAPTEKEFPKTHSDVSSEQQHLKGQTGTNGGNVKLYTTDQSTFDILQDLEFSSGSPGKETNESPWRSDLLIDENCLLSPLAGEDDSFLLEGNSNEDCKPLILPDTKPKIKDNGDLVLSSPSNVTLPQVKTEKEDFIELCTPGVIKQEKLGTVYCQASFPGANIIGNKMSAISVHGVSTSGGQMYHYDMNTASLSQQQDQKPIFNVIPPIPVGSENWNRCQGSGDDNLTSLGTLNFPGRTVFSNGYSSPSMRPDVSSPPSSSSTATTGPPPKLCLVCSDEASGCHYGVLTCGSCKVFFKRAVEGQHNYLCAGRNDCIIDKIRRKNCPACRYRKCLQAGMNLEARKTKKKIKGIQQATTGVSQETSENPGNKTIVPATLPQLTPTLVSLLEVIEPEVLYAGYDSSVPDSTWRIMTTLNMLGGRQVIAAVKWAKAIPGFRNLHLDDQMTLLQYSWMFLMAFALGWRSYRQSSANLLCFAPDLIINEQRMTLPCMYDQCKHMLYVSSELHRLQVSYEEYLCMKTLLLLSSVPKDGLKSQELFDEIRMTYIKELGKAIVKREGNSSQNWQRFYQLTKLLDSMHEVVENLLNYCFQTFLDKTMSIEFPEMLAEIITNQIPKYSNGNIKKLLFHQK
Procedure, shortened: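 Compounds in DMSO, alongside positive controls, were added to GR-bla HeLa reporter cells and incubated 18 h at 37 C; GRE-driven beta-lactamase was detected by fluorescence after 2 h with FRET substrate at room temperature.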

[10] = molecular target: Glucocorticoid receptor (Homo sapiens) (UniProt P04150); experiment: qHTS assay to identify small molecule antagonists of the glucocorticoid receptor (GR) signaling pathway (AID 720692; active = well fitted inhibition curve with a large enough effect in the signal ratio in the repeat runs, not every such curve was filed as active; the % refers to the signal ratio); settings: GR-bla HeLa, beta-lactamase FRET ratio, dexamethasone-stimulated, 18 h; series mostly up to 58.5 µM
Procedure, shortened: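 In a 1536-well cell format, compounds were added 4 h after seeding GR-bla HeLa cells, together with dexamethasone at 5 nM final; reporter activity was measured by FRET-substrate fluorescence following 18 h at 37 C.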

Measured: Potency

Nc1cc(Cl)c(NC2=NCCN2)c(Cl)c1
inactive: [1] | [2] | [3] | [4] | [5] | [6] | [7] | [8] | [9] | [10]

COc1ccc(/C=N/NC(=O)c2ccncc2)c(C(=O)O)c1OC
inactive: [1] | [2] | [3] | [4] | [5] | [6] | [7] | [8] | [9]

C[S+](C)CCC(N)C(=O)O (configuration not stated)
inactive: [1] | [2] | [3] | [4] | [5] | [6] | [7] | [8] | [9] | [10]

CC(C)COC(=O)OCN1C(=O)CN(CCN2CC(=O)N(COC(=O)OCC(C)C)C(=O)C2)CC1=O
inactive: [1] | [2] | [3] | [4] | [5] | [6] | [7] | [8] | [9] | [10]

O=C(O)c1cc2cc(Cc3cccnc3)ccc2o1
inactive: [1] | [2] | [3] | [4] | [5] | [6] | [7] | [8] | [9] | [10]

NC[C@@H]1CC[C@@H](N)[C@@H](O[C@H]2[C@H](O)[C@@H](O[C@H]3O[C@H](CO)[C@@H](O)[C@H](N)[C@H]3O)[C@H](N)C[C@@H]2N)O1
inactive: [1] | [2] | [3] | [4] | [5] | [6] | [7] | [8] | [9] | [10]

CC1(C)S[C@@H]2[C@H](NC(=O)[C@@H](NC(=O)N3CCNC3=O)c3ccccc3)C(=O)N2[C@H]1C(=O)O
inactive: [1] | [2] | [3] | [4] | [5] | [6] | [7] | [8] | [9] | [10]

CC(=O)Oc1cc(C(F)(F)F)ccc1C(=O)O
inactive: [1] | [2] | [3] | [4] | [5] | [6] | [7] | [8] | [9] | [10]

O=C(O)COc1ccc(C(=O)c2cccs2)c(Cl)c1Cl
inactive: [1] | [2] | [3] | [4] | [5] | [6] | [7] | [8] | [9] | [10]

COc1ccc(/C=C/C(=O)O)cc1
inactive: [1] | [2] | [3] | [4] | [5] | [6] | [7] | [8] | [9] | [10]

CC1CCCCN1CCCOC(=O)c1ccccc1 (configuration not stated)
inactive: [1] | [2] | [3] | [4] | [5] | [6] | [7] | [8] | [9] | [10]

O=P(O)(O)C(O)(Cn1ccnc1)P(=O)(O)O
inactive: [1] | [2] | [3] | [4] | [5] | [6] | [7] | [8] | [9]

COC1[C@@H](O[C@@H]2O[C@H](C)[C@@H](O[C@H]3C[C@@](C)(O)[C@H](OC(=O)CC(C)C)[C@H](C)O3)[C@H](N(C)C)[C@H]2O)[C@@H](CC=O)C[C@@H](C)[C@@H](O)/C=C/C=C/C[C@@H](C)OC(=O)C[C@H]1OC(C)=O (some centres not stated)
inactive: [1] | [2] | [3] | [4] | [5] | [6] | [7] | [8] | [9] | [10]

COc1cc2c(c(OC)c1OC)-c1c(cc3c(c1OC)OCO3)C[C@@H](C)[C@](C)(O)C2
inactive: [1] | [2] | [3] | [4] | [5] | [6] | [7] | [8] | [9] | [10]

O=C1CCC(c2ccc(-n3ccnc3)cc2)=NN1
inactive: [1] | [2] | [3] | [4] | [5] | [6] | [7] | [8] | [9]

CC[C@@H](C)[C@H](N)C(=O)O
inactive: [1] | [2] | [3] | [4] | [5] | [6] | [7] | [8] | [9] | [10]

O=c1[nH]c(=O)n([C@H]2C[C@H](O)[C@@H](CO)O2)cc1/C=C/Br
inactive: [1] | [2] | [3] | [4] | [5] | [6] | [7] | [8] | [9] | [10]

CN(C/C=C/c1ccccc1)Cc1cccc2ccccc12
inactive: [1] | [2] | [3] | [4] | [5] | [6] | [7] | [8] | [9] | [10]

CN[C@@H]1[C@@H](O[C@H]2O[C@H](CO)[C@@H](N)[C@H](O)[C@H]2O)O[C@H]2C[C@@H](N)[C@@H](O[C@H]3[C@H](O)[C@@H](O)[C@H](N)C[C@@H]3N)O[C@@H]2[C@@H]1O
inactive: [1] | [2] | [3] | [4] | [5] | [6] | [7] | [8] | [9] | [10]
